Measured values reported in PubChem BioAssay AID1159580 (chemical genetic matrix, 2015).
Values joined by “and” are separate entries in the source; they are usually repeats but may differ in a detail not shown here. Identical values can stand only once. Among all 5,500 compounds or so, about 2,000 (36%) were called active. Roughly 18% stayed inconclusive and do not appear here. Rule as the data show it: active = normalized growth mostly below about 0.91 (no sharp cut-off); inconclusive = no clear call, values can overlap the other calls; inactive = mostly above about 0.92. The list shows a part of the results.

Test: chemical genetic growth profiling, strain panel (AID 1159580);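 also: tested at 20 µM; growth read once vehicle control cultures reached saturation at 30 °C; 1 = growth at the plate median or of vehicle wells; lower values mean less growth of the strain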
Conditions: S. cerevisiae deletion strains, growth OD

Measured: normalized growth

CN(C)C(=O)Oc1ccc[n+](C)c1
inactive: locus YAL021C, strain ccr4, hits give low values 1 | locus YAL026C, strain drs2, hits give low values 1.01 | locus YAL030W, strain snc1, hits give low values 0.998 | locus YAL040C, strain CLN3, hits give low values 0.966 | locus YBL061C, strain skt5, hits give low values 0.999 | locus YBR009C, strain hhf1, hits give low values 0.996 | locus YBR021W, strain FUR4, hits give low values 1.02 | locus YBR023C, strain chs3, hits give low values 1 | locus YBR171W, strain sec66, hits give low values 1 | locus YBR229C, strain ROT2, hits give low values 1.02 | locus YBR231C, strain swc5, hits give low values 1.03 | locus YBR279W, strain paf1, hits give low values 1 | locus YCL011C, strain gbp2, hits give low values 0.998 | locus YCL016C, strain dcc1, hits give low values 1.01 | locus YCL029C, strain bik1, hits give low values 1.02 | locus YCL061C, strain MRC1 (second series), hits give low values 0.992 | locus YCL061C, strain MRC1, hits give low values 1.01 | locus YCL069W, strain vba3, hits give low values 1 | locus YCR088W, strain abp1, hits give low values 1 | locus YDL005C, strain med2, hits give low values 1 | locus YDL035C, strain GPR1, hits give low values 1.03 | locus YDL040C, strain nat1, hits give low values 1 | locus YDL074C, strain BRE1, hits give low values 1 | locus YDL101C, strain DUN1, hits give low values 1.01 | locus YDL134C, strain PPH21, hits give low values 1.03 | locus YDL185W, strain tfp1, hits give low values 1.01 | locus YDL192W, strain arf1, hits give low values 1.02 | locus YDR001C, strain nth1, hits give low values 1 | locus YDR069C, strain doa4, hits give low values 1 | locus YDR101C, strain arx1, hits give low values 1.02 | locus YDR137W, strain rgp1, hits give low values 1.03 | locus YDR159W, strain sac3, hits give low values 1 | locus YDR162C, strain NBP2, hits give low values 1.02 | locus YDR195W, strain ref2 0.99 | locus YDR297W, strain sur2, hits give low values 0.999 | locus YDR318W, strain mcm21, hits give low values 1.02 | locus YDR334W, strain swr1, hits give low values 1 | locus YDR335W, strain msn5, hits give low values 0.996 | locus YDR363W, strain ESC2, hits give low values 0.885 | locus YDR388W, hits give low values 1.02 | locus YDR392W, strain spt3, hits give low values 0.996 | locus YDR502C, strain sam2, hits give low values 1.02 | locus YEL003W, strain gim4, hits give low values 0.993 | locus YEL037C, strain rad23, hits give low values 0.991 | locus YEL061C, strain CIN8 (second series), hits give low values 0.993 | locus YEL061C, strain CIN8, hits give low values 1.01 | locus YER002W, strain NOP16, hits give low values 1.01 | locus YER015W, strain faa2, hits give low values 0.989 | locus YER016W, strain bim1, hits give low values 1 | locus YER110C, hits give low values 1.03 | locus YER111C, strain swi4, hits give low values 1.02 | locus YER155C, strain BEM2 (second series), hits give low values 0.994 | locus YER155C, strain BEM2, hits give low values 1.02 | locus YER167W, strain BCK2, hits give low values 1.02 | locus YFR010W, strain ubp6, hits give low values 1.01 | locus YGL078C, strain dbp3, hits give low values 1.01 | locus YGL086W, strain mad1, hits give low values 1 | locus YGL167C, strain pmr1, hits give low values 1.01 | locus YGL173C, strain kem1, hits give low values 1.01 | locus YGL227W, strain vid30, hits give low values 1.01 | locus YGL240W, strain doc1, hits give low values 1.01 | locus YGL248W, strain PDE1, hits give low values 1 | locus YGL253W, strain hxk2, hits give low values 1 | locus YGR135W, strain pre9, hits give low values 1.05 | locus YGR229C, strain SMI1, hits give low values 1.01 | locus YGR252W, strain gcn5, hits give low values 1.01 | locus YHR013C, strain ard1, hits give low values 1.01 | locus YHR027C, strain rpn1, hits give low values 1.01 | locus YHR030C, strain SLT2, hits give low values 1.02 and 1.01 | locus YHR079C, strain IRE1 (second series), hits give low values 1.01 | locus YHR079C, strain IRE1, hits give low values 1 | locus YHR094C, strain hxt1, hits give low values 1.02 | locus YHR129C, strain ARP1, hits give low values 1.01 | locus YHR142W, strain chs7, hits give low values 0.994 | locus YHR200W, strain rpn10, hits give low values 1.02 | locus YIL066C, strain RNR3, hits give low values 1.02 | locus YIL073C, strain SPO22, hits give low values 1.06 | locus YIL125W, strain kgd1, hits give low values 1.02 | locus YIR030C, strain dcg1, hits give low values 1.02 | locus YJL092W, strain hpr5, hits give low values 1.02 | locus YJL095W, strain BCK1 (second series), hits give low values 1.01 | locus YJL095W, strain BCK1, hits give low values 0.994 and 1.04 | locus YJL115W, strain asf1, hits give low values 0.993 | locus YJL129C, strain trk1, hits give low values 1.01 | locus YJL134W, strain LCB3, hits give low values 1.01 | locus YJL154C, strain vps35, hits give low values 0.995 | locus YJL164C, strain tpk1, hits give low values 1 | locus YJL166W, strain qcr8, hits give low values 0.996 | locus YJL168C, strain set2, hits give low values 1.01 | locus YJL187C, strain SWE1 (second series), hits give low values 1 | locus YJL187C, strain SWE1, hits give low values 1 | locus YJR043C, strain POL32, hits give low values 1 | locus YJR066W, strain TOR1, hits give low values 0.966
